Experimental data from PubChem BioAssay (NCATS).
Inconclusive results are not listed. A call without a number means that no potency is given here. The source made the active and inactive calls. Calls come from the whole dose curve; as a rule, active = well fitted curve in the direction sought with a large enough effect; inconclusive = small, poorly fitted or top-dose-only effect, or another doubt; inactive = no such curve, though single readings can be large; an effect the other way counts as inactive or inconclusive.

Biological target: Papain (Carica papaya) (UniProt P00784)
Test: Primary qHTS assay for inhibitors of the protease papain (AID 1645873);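 note: papain turnover of Z-FR-AMC read as the AMC fluorescence gain over 10 min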
Settings: papain Z-FR-AMC cleavage, AMC fluorescence; series mostly up to 49.8 µM

Chain of Papain (Carica papaya) (P00784 whole entry, looked up): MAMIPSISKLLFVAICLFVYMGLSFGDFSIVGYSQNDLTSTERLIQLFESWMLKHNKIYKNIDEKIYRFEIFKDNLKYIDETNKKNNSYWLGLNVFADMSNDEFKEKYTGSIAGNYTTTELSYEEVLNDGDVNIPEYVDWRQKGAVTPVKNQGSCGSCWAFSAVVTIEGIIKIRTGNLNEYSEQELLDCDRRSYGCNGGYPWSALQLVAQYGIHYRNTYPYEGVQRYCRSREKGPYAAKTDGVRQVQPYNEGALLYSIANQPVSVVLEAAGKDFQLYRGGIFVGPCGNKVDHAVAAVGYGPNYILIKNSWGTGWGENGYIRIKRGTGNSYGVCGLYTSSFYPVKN

| Compound | outcome |
| --- | --- |
| COc1ccc2c(c1OC)C(=O)O[C@H]2[C@@H]1c2cc3c(cc2CCN1C)OCO3 | inactive |
| O=c1[nH]oc2c1CCNC2 | inactive |
| Cc1ncsc1CCCl | inactive |

Test system: not listed separately
Test: Primary qHTS for inhibitors of nuclear receptor binding SET domain protein 2 (NSD2) in an isogenic RCH-ACV NSD2 p.E1099K mutant (9B) (AID 1645876); note: nearly all actives have a fitted effect of over 70% in size; note: potency is the fitted concentration of half-maximal effect
Settings: RCH-ACV (leukaemia line) NSD2 E1099K (9B) viability, CellTiter-Glo, 72 h; series mostly up to 44.9 µM

| Compound | Potency |
| --- | --- |
| CC(=O)C1CCOC1=O (configuration not stated) | inactive |
| COc1ccc2c(c1OC)C(=O)O[C@H]2[C@@H]1c2cc3c(cc2CCN1C)OCO3 | inactive |
| C[C@]12CCC(=O)C=C1CC[C@@H]1[C@H]3CC[C@](C)(O)[C@@]3(C)CC[C@@H]12 | 34.7 µM (active) |
| CC(=O)OCC1=C(C(=O)O)N2C(=O)[C@@H](N)[C@H]2SC1 | inactive |
| CC(C)NC(C)C | inactive |
| CN1CCC(O)(c2ccc(F)cc2)C(C(=O)c2ccc(F)cc2)C1 (configuration not stated) | inactive |
| CC(C)(C)NCC(O)c1cc(Cl)c(N)c(C(F)(F)F)c1 (configuration not stated) | inactive |
| COc1cccc(C(=O)CCN[C@@H](C)[C@H](O)c2ccccc2)c1 | 16.8 µM (active) |
| C[C@H](N)C(=O)c1ccccc1 | inactive |
| C[C@]12CC[C@H]3[C@@H](CC[C@@]45O[C@H]4C(O)=C(C#N)C[C@]35C)[C@H]1CC[C@H]2O | 15 µM (active) |
| CC1(C)C(C=C(Cl)Cl)C1C(=O)OC(C#N)c1cccc(Oc2ccccc2)c1 (configuration not stated) | inactive |
| CCCOC(=O)c1cncn1C(C)c1ccccc1 (configuration not stated) | inactive |
| COC(=O)[C@@H](N)CCCN/C(N)=N/[N+](=O)[O-] | inactive |
| CCOP(=S)(OCC)Oc1ccc2c(C)c(Cl)c(=O)oc2c1 | 7.5 µM (active) |
| O=C(Nc1ccc(Br)cc1)c1cc(Br)cc(Br)c1O | inactive |
| O=C(O)c1ccc(=O)[nH]c1 | inactive |
| C=CCN1C[C@H](C)N([C@H](c2ccc(C(=O)N(CC)CC)cc2)c2cccc(OC)c2)C[C@H]1C | inactive |

| Compound | Potency |
| --- | --- |
| CC[N+]1(CC)CCC(OC(=O)C(O)(c2ccccc2)c2ccccc2)C1 (configuration not stated) | inactive |
| O=c1[nH]oc2c1CCNC2 | inactive |
| CCCCCCC(=O)CCCCCC/C=C/C[C@@H](O)[C@H](O)[C@@](N)(CO)C(=O)O | inactive |
| CC(C)c1c(CN(C)C(C)Cc2ccccc2)n(C)n(-c2ccccc2)c1=O (configuration not stated) | inactive |
| CCC1(CC)C(=O)C=CNC1=O | inactive |
| O=C1OC(CCN2CCCCC2)OC1(c1ccccc1)c1ccccc1 (configuration not stated) | 8.41 µM (active) |
| Oc1ccc(Cl)cc1 | inactive |
| COP(=S)(OC)Oc1ccc(S(=O)(=O)N(C)C)cc1 | inactive |
| C[C@]12CC[C@H]3[C@@H](CCC4=CC(=O)CC[C@@H]43)[C@@H]1CC[C@@H]2OC(=O)CCC1CCCCC1 | 23.7 µM (active) |
| CC(=O)NC1CCSC1=O (configuration not stated) | inactive |
| CN1C(=O)NC(=O)C(C)(C2=CCCCC2)C1=O (configuration not stated) | inactive |
| CC(C)=CC1C(C(=O)OCN2C(=O)C3=C(CCCC3)C2=O)C1(C)C (configuration not stated) | inactive |
| COc1ccc2c3c1O[C@H]1[C@H](O)CC[C@H]4[C@@H](C2)N(C)CC[C@@]341 | inactive |
| COC(=O)C(Cl)C(=O)OC | inactive |
| CNCC(=O)c1ccc(O)c(O)c1 | inactive |
| Clc1ccc(C(c2ccc(Cl)cc2)C(Cl)(Cl)Cl)cc1 | inactive |
| Cc1ncsc1CCCl | inactive |
